The nature of experiment [1]: qHTS Assay for Identification of Small Molecule Antagonists for NFkB Signaling Pathway (AID 895; active = well fitted inhibition curve with a large enough effect in the signal ratio, with a control signal flat, not every such curve was filed as active; the % refers to the signal ratio; note: potency is the fitted concentration of half-maximal effect). The method in brief:
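ME-180 NFkB-bla cells (beta-lactamase under NFkB response element), plated overnight, treated with compound then 10 pM TNF alpha (about EC50) for 5 hrs at 37 C. LiveBLAzer FRET read at 460/530 nm emission, 405 nm excitation.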

The nature of experiment [2]: Confirmation and Secondary Assay for Modulators of Hemoglobin Beta Chain Splicing at IVS2 654 locus (AID 910).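 Note: HeLa cells stably carrying EGFP split by mutant beta-globin IVS2-654 intron; % of control where 0% means no effect.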 Put shortly:
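HeLa cells stably expressing EGFP interrupted by β-globin IVS2-654 intron, seeded overnight in Opti-MEM/2% FCS, then treated 2 days at 37 °C. Restored splicing read as total peak GFP intensity per well by laser scanning cytometry (488 nm excitation, 500–520 nm emission); 500 nM antisense PNA as control.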

Experiment [3] is described as follows: qHTS Assay for Identification of Small Molecule Agonists for Thrombopoietin (TPO) Signaling Pathway (AID 917). Note: % is set by controls: 0 for no effect and ±100 for the full control effect. The method in brief:
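We measured Glycoprotein IIb promoter–luciferase output in IL-3-starved Ba/F3 murine cells expressing the human TPO receptor after 24 hrs at 37 C with compounds and 26 pM TPO.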

Experiment [4] in a line: Confirmation and Secondary Assay for Modulators of Hemoglobin Beta Chain Splicing at IVS2 705 locus (AID 930).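 Note: HeLa cells stably expressing the EGFP-705 splicing reporter; GFP fluorescence per well restored by corrected splicing of the IVS2-705 intron in EGFP; series mostly up to about 46 µM; % of control where 0% means no effect.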 Put shortly: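 Stable HeLa line with EGFP disrupted by mutant beta-globin intron 2 (705). Overnight attachment, then 2 days of compound at 37C, 5% CO2. Signal: peak GFP intensity summed over objects 5-250 µm.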
Experiment [5] has as its target Pyruvate kinase (Leishmania mexicana) (UniProt Q27686). Briefly: qHTS Validation Assay for Inhibitors of Leishmania Mexicana Pyruvate Kinase (AID 945).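 Note: 0% = DMSO only neutral control wells.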 The method in brief: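 Mutant LmPYK (E451W), 0.2 nM, plus 0.5 mM PEP and 0.1 mM ADP in 50 mM imidazole pH 7.2 containing 0.01% Tween 20 and 0.05% BSA. Incubated 1 h at room temperature; luminescence via PKLight, normalized to DMSO.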

Experiment [6] concerns the target Cytochrome P450 2C19 (Homo sapiens) (UniProt P33261). Briefly: qHTS Assay for Inhibitors and Substrates of Cytochrome P450 2C19 (AID 899). Note: nearly all actives have a fitted effect of over 60% in size. Note: potency is the fitted concentration of half-maximal effect. The method in brief:
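5 nM human CYP2C19 with 10uM Luciferin-H EGE (at KM) in 50mM KPO4, compound preincubated 10 min at 37C, then NADPH regeneration for 60 min at 37C. Luciferin read by luminescence after detection reagent; normalized to 57uM ketoconazole as full inhibition.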

In experiment [7] the target is Muscarinic acetylcholine receptor M1 (Rattus norvegicus) (UniProt P08482). Briefly: qHTS Assay for Antagonists of Acetylcholine Muscarinic M1 Receptor: Kinetic Measurement of Intracellular Calcium Response (AID 943). Note: nearly all actives have a fitted effect of over 75% in size. Note: potency is the fitted concentration of half-maximal effect. Put shortly:
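Intracellular calcium flux, recorded with Fluo-4 in a kinetic plate reader, served as signal; the response to carbachol at EC80 (100 nM final) was taken as maximal over minimal fluorescence after a 10 min compound pre-incubation in rat M1-CHO cells.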

Experiment [8] has the same target. Nature of the experiment: qHTS Assay for Antagonists of Acetylcholine Muscarinic M1 Receptor: Measurement of IP-One Response (AID 944). Note: nearly all actives have a fitted effect of over 75% in size. Note: potency is the fitted concentration of half-maximal effect. Put shortly: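 Steps: plate transfected CHO-M1 cells overnight; add test compound, 10 min; add carbachol (200 nM, EC80) in stimulation buffer with LiCl; incubate 30 min; add labelled IP1 tracer and anti-IP1 antibody in lysis buffer; read HTRF after 10 min.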

Experiment [9] in a line: Cell Viability - LYMP2-001 (AID 921).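 Note: series mostly up to about 92 µM; cells exposed to compound for 24 h at 37 °C; 0% = DMSO only and full inhibition = tetraoctylammonium bromide control wells; nearly all actives have a fitted effect of over 70% in size.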 The method in brief:
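qHTS, 1536-well; lymphoblastoid cells, 24 hr compound, 37 C; ATP by CellTiter-Glo, 30 min RT; luminescence; Hill-fit AC50.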

Experiment [10] in a line: MultiTox-Fluor Cytotoxicity Assay - LYMP1-001 - Dead Cells (AID 946).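 Note: cells exposed to compound for 16 h; 0% = DMSO and 100% = tetraoctylammonium bromide.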 The method in brief: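 AC50 from Hill fit of concentration-response; data normalized to DMSO (basal) and 15 uM tetraoctylammonium bromide (100%). LYMP1-001 lymphoblastoid cells, 2500/well, 16 hr compound at 37 C; dead-cell protease fluorescence, Ex/Em 485/520.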
Experiment [11] can be described thus: MultiTox-Fluor Cytotoxicity Assay - LYMP1-001 - Live Cells (AID 947).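 Note: 0% = DMSO only and full inhibition = tetraoctylammonium bromide control.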
The nature of experiment [12]: Cell Viability - LYMP1-002 - Assay at 16 hr (AID 948).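 Note: 0% = DMSO alone and full effect = 92 µM tetraoctylammonium bromide.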 Put shortly: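 Acute cytotoxicity is scored as a concentration-dependent fall in intracellular ATP in a human lymphoblastoid line (LYMP1-002) after 16 hr compound exposure at 37 C, measured by luciferase luminescence.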
Experiment [13] can be described thus: MultiTox-Fluor Cytotoxicity Assay - LYMP1-002 - Live Cells (AID 955).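 Note: cells exposed to compound for 16 hours; % is set by controls: 0 for no effect and ±100 for the full control effect.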 The method in brief: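 Cytotoxicity in the human lymphoblastoid line LYMP1-002 is measured as loss of live-cell protease activity after 16 h treatment in complete culture medium. AC50 is derived from Hill-equation fits of qHTS concentration-response data.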
The nature of experiment [14]: MultiTox-Fluor Cytotoxicity Assay - LYMP1-002 - Dead Cells (AID 960).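 Note: cells exposed to compound for 16 h at 37 °C; 0% = DMSO and 100% = tetraoctylammonium bromide; nearly all actives have a fitted effect of over 60% in size.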 Put shortly:
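Acute cytotoxicity in a human lymphoblastoid line is scored as rising dead-cell protease signal after 16 hr exposure at 37 C, measured fluorometrically (485/520).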

Experiment [15] in a line: MultiTox-Fluor Cytotoxicity Assay - LYMP1-003 - Live Cells (AID 962).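 Note: cells exposed to compound for 16 hours at 37 °C; 0% = DMSO only and full loss = 92 µM tetraoctylammonium bromide; cytotoxic hits lower the live-cell protease signal.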 Put shortly:
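Cells plated at 2500 per well and incubated 5 hr; compounds added and incubated 16 hr at 37 C; MultiTox-Fluor reagent added for 60 min at room temperature; fluorescence of liberated AFC measured at 405/510 nm.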

Experiment [16] can be described thus: qHTS Assay for Identification of Small Molecule Agonists for Hypoxia Response Element Signaling Pathway (AID 914; active = well fitted activation curve with a large enough effect in the signal ratio, with a control signal flat, not every such curve was filed as active; the % refers to the signal ratio; note: % of control where 0% means no effect). As to conditions: ME-180 (cervical carcinoma) HRE-bla reporter, beta-lactamase ratio, CoCl2, 17 h; stronger effect = higher value. The method in brief:
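Reporter activity (beta-lactamase, CCF4 460nm/530nm ratio) in HRE-bla ME-180 cells is recorded after 17 h compound exposure with EC50 CoCl2 at 37 degrees Celsius. AC50 values come from titration data.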

In experiment [17] the target is Pyruvate kinase PKM (Homo sapiens) (UniProt P14618). Briefly: qHTS Assay for Activators of Human Muscle Pyruvate Kinase (AID 954; active = well fitted curve in the direction sought with a large enough effect, not every such curve was filed as active;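 note: 0% = uninhibited enzyme and -100% = no enzyme or full thiadiazolimine inhibition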). Put shortly: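 Luminescence from a luciferase ATP-detection/stop reagent reported PKM2 activity. Reactions contained 0.1 nM purified human enzyme, 0.5 mM PEP, 0.1 mM ADP and 7 mM MgCl2 at pH 7.2, run 1 h at RT.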
Sequence of Pyruvate kinase PKM (Homo sapiens) (P14618 whole entry, looked up): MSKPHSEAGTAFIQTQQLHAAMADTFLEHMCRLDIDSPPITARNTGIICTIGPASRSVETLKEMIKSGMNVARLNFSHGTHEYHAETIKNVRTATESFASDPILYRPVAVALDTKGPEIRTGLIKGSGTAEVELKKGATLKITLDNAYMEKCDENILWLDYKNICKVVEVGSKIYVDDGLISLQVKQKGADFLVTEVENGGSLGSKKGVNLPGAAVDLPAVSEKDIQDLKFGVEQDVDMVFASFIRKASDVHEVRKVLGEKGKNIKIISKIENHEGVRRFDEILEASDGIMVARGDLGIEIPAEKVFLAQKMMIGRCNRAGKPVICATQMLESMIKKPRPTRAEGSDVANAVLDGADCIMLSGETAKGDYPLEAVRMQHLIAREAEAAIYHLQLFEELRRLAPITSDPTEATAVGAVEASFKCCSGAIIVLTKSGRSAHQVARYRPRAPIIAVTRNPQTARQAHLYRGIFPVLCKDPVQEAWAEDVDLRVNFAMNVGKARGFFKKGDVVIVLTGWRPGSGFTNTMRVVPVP

Several values for one entry are separate records, joined by “and”; a condition that tells them apart may be missing. Equal entries are not always repeated. Inconclusive results are not listed. More than one record can exist for a structure, and the calls need not agree. Activity calls are given as the source filed them. Unless noted, calls come from the whole dose curve; as a rule, active = well fitted curve in the direction sought with a large enough effect; inconclusive = small, poorly fitted or top-dose-only effect, or another doubt; inactive = no such curve, though single readings can be large; an effect the other way counts as inactive or inconclusive.

Sequence of Muscarinic acetylcholine receptor M1 (Rattus norvegicus) (P08482 whole entry, looked up): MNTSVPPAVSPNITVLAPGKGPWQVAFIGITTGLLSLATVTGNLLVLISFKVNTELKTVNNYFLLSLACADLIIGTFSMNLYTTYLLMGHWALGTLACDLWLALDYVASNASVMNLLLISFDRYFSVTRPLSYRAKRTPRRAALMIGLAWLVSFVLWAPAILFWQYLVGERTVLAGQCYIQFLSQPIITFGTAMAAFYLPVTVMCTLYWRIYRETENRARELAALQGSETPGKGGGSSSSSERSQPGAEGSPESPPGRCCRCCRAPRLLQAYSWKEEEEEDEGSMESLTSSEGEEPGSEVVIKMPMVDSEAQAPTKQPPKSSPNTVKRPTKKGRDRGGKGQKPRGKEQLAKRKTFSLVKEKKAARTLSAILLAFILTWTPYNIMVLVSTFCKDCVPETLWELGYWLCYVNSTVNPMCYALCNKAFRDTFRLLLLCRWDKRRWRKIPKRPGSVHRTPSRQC
Sequence of Pyruvate kinase (Leishmania mexicana) (Q27686 2-499 E452W): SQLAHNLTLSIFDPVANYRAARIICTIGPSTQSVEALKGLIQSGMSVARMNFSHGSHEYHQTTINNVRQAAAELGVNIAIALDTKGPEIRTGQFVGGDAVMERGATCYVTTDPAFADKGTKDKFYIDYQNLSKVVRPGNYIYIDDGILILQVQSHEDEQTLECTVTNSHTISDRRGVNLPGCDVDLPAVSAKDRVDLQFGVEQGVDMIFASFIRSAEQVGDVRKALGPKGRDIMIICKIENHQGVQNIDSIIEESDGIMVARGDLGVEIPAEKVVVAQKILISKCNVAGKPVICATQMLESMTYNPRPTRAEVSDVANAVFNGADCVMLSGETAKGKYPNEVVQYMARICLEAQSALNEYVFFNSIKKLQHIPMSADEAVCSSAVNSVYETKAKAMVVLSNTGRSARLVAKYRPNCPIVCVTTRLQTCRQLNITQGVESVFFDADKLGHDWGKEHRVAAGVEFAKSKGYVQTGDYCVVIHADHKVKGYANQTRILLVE
Sequence of Cytochrome P450 2C19 (Homo sapiens) (P33261 whole entry, looked up): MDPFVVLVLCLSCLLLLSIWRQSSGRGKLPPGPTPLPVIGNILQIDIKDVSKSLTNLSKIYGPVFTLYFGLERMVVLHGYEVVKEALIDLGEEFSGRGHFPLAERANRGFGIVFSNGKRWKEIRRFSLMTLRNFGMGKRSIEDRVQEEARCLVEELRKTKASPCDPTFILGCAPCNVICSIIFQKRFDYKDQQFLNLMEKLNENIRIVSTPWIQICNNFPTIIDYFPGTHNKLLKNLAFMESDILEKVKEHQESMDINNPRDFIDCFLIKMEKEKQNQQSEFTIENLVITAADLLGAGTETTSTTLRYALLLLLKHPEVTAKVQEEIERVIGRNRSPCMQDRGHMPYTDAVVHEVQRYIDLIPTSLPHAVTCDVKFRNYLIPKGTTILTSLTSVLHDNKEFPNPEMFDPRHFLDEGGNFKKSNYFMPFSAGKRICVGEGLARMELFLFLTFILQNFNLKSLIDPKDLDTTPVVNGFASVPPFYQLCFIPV

For the molecule `CCN(CC)CCNC(=O)c1cc(S(C)(=O)=O)ccc1OC`, the Potency entry in [1] and in experiment [5] was “inactive” each time. In addition, the outcome in experiment [2], in experiment [3] and in experiment [4] was inactive.

Take `Cc1scc2c1N(C(=O)CN1CCN(C)CC1)c1ccccc1NC2=O`: the Potency entry in experiment [6] is “inactive and 3.98 µM (active)”; in [7], 0.0316 µM (active); in [8], 0.0282 µM (active). Besides, the call in [2], in experiment [3] and in experiment [4] was inactive. For the same molecule, the Potency entry in experiment [5] was “inactive”.

`CCCCNC(=O)NS(=O)(=O)c1ccc(C)cc1`: the Potency result in experiment [6], in experiment [8], in [5] and in experiment [14] was “inactive” each time. The molecule was classed as inactive in experiment [2], in [9], in [4], in [10], in [11] and in [12]. The outcome in experiment [13] and in experiment [15] was inactive.

Regarding `CCN(CC)CC(=O)Nc1c(C)cccc1C`, the Potency result in experiment [1] and in [5] was “inactive” throughout. Further, the outcome in [2], in experiment [3] and in experiment [4] was inactive.

As to `COc1ccc2c(c1OC)C(=O)O[C@@H]2[C@H]1c2c(cc3c(c2OC)OCO3)CCN1C`, in [6], the Potency was 158 nM (active).

For the molecule `CCc1cccc(N(C)C(N)=Nc2cccc3ccccc23)c1`, the Potency result in experiment [1] and in experiment [5] was “inactive” throughout. Besides, the activation in experiment [16] is -13% (inactive).

For `NC(N)=NC(=O)Cc1c(Cl)cccc1Cl`, in experiment [6], the Potency is 251 nM (active). Moreover, the outcome in experiment [3] and in experiment [17] was inactive. In addition, the Potency entry in experiment [8] and in [5] was “inactive” in each case.

As for `CN(C(=O)CCCOc1ccc2[nH]c(=O)ccc2c1)C1CCCCC1`, the Potency result in [6] and in experiment [5] was “inactive” each time. For the same molecule, the molecule was classed as inactive in [3].

Take `CCO/C([O-])=N/c1c[n+](N2CCOCC2)no1`: the Potency result in experiment [6], in experiment [7] and in experiment [5] was “inactive” throughout. In addition, the result in [2], in experiment [3], in experiment [4] and in experiment [17] was inactive.

Regarding `Cc1nc2sccn2c(=O)c1CCN1CCC(=C(c2ccc(F)cc2)c2ccc(F)cc2)CC1`, the Potency was 5.01 µM (active) in [1], 3.16 µM (active) in [7] and 15.8 µM (active) in experiment [8]. Also, the result in experiment [3] was inactive. Also, in experiment [5], the Potency result was “inactive”.

In the case of `C[C@]12CCC(=O)C=C1CC[C@@H]1[C@@H]2C(=O)C[C@@]2(C)[C@H]1CC[C@]2(O)C(=O)CO`, the Potency entry in experiment [1] and in experiment [5] was “inactive” each time. The outcome in experiment [3] was inactive.

For the molecule `C[N+](C)(C)CCOC(N)=O`, the Potency entry in [6] and in [5] was “inactive” throughout. Further, the call in [2], in [3] and in [4] was inactive.

Regarding `O=C(CCNNC(=O)c1ccncc1)NCc1ccccc1`, the Potency entry in [6], in [7], in experiment [8] and in experiment [5] was “inactive” each time. The molecule was called inactive in experiment [3].

Regarding `c1cnc(N2CCN(Cc3ccc4c(c3)OCO4)CC2)nc1`, the Potency was 2 µM (active) and 631 nM (active) in experiment [6]; 14.1 µM (active) in [7]. For the same molecule, the call in [3] and in [17] was inactive. Also, the Potency result in experiment [5] was “inactive”.

On to `CN(C)CCOC(=O)COc1ccc(Cl)cc1`, for which the Potency entry in experiment [6], in experiment [7], in experiment [8] and in experiment [5] was “inactive” in each case. The molecule was called inactive in experiment [2], in [3] and in [4].

Consider `CCCOc1ccccc1-c1nc2n[nH]nc2c(=O)[nH]1`, for which the Potency entry in experiment [1] and in experiment [5] was “inactive” throughout. In addition, the outcome in experiment [2], in experiment [3], in experiment [4] and in experiment [17] was inactive.

Regarding `N[C@@H](COP(=O)(O)O)C(=O)O`, the Potency entry in [1], in [6], in [7], in experiment [8] and in [5] was “inactive” each time. Moreover, the result in [3] was inactive.

`NC(=O)N1c2ccccc2C=Cc2ccccc21`: the Potency result in [1], in experiment [6], in [5] and in experiment [14] was “inactive” in each case. Further, the molecule was called inactive in experiment [2], in experiment [3], in [9], in experiment [4], in experiment [10] and in experiment [11]. Besides, the call in experiment [12], in experiment [13] and in [15] was inactive. Also, the activation in experiment [16] was -7.9% (inactive) and -9.09% (inactive) and -6.88% (inactive).

As for `CC(=O)Nc1nnc(S(N)(=O)=O)s1`, the Potency result in experiment [1], in experiment [6] and in [5] was “inactive” in each case. The result in experiment [2], in experiment [3], in experiment [4] and in [17] was inactive. Further, in experiment [16], the activation was 10.9% (inactive) and -10.2% (inactive) and -6.49% (inactive).

Regarding `O=C(O)CN(CCOCCOCCN(CC(=O)O)CC(=O)O)CC(=O)O`, the Potency entry in experiment [1], in experiment [7], in [8] and in experiment [5] was “inactive” each time. In addition, the molecule was called inactive in [3] and in [17].

As to `CN=C(NC#N)NCCSCc1nc[nH]c1C`, the Potency entry in experiment [6], in experiment [8], in [5] and in experiment [14] was “inactive” in each case. The call in [2], in [3], in experiment [9], in [4], in experiment [10] and in [11] was inactive. Further, the outcome in experiment [12], in experiment [17], in experiment [13] and in experiment [15] was inactive.

Regarding `O=c1[nH]c(=O)n([C@H]2C[C@H](O)[C@@H](CO)O2)cc1Br`, the Potency entry in experiment [1], in experiment [7], in [5] and in experiment [14] was “inactive” in each case. The outcome in experiment [3], in experiment [9], in [10], in experiment [11], in experiment [12] and in [13] was inactive. In addition, in experiment [15], the molecule was classed as inactive.

Regarding `CCC(=O)c1ccc2c(c1)N(CCCN(C)C)c1ccccc1S2`, the Potency entry in experiment [1] and in [5] was “inactive” throughout. Besides, the Potency is 0.398 µM (active) in experiment [7] and 1.41 µM (active) in [8]. For the same molecule, in [17], the molecule was classed as inactive.

With `Cc1nc2ccccn2c(=O)c1CCN1CCC(C(=O)c2ccc(F)cc2)CC1`, the Potency result in experiment [1], in [6] and in experiment [5] was “inactive” each time. Moreover, the molecule was classed as inactive in experiment [2] and in experiment [4]. In addition, in [8], the Potency was 8.91 µM (active).

On to `C[C@H](CS)C(=O)N1CCC[C@H]1C(=O)O`, for which the Potency entry in experiment [6] is “inactive”.

`C#CCN(C)CCCOc1ccc(Cl)cc1Cl`: the Potency in experiment [6] was 5.01 µM (active) and 2.51 µM (active).

Take `CN(C)CCCN1c2ccccc2Sc2ccc(C(F)(F)F)cc21`: the activation in experiment [16] is 12.9% (inactive).

These data come from PubChem BioAssay (NCATS).
